The supplement of paper PMC10646978
± gives the standard deviation.

Tests used:
Settings in all cases: modulator concentration 10 µM
[1] = system: RAW-Dual (murine macrophage reporter line); assay: NF-kB reporter (SEAP) activity fold change vs agonist alone; higher = enhanced NF-kB activity
In short: (§1)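 In 384-well plates holding 50 000 RAW-Dual murine macrophage reporter cells per well, compound at 10 μM final was pre-incubated for 1 hour at 37 °C, after which a PRR agonist was added overnight. Supernatant SEAP read with QUANTI-Blue at 620 nm absorbance reported NF-κB, and Lucia luciferase read with QUANTI-Luc luminescence reported IRF. Fold change values come from dividing each reporter signal by the mean of agonist-only control wells on the same plate, averaged over replicate plates with propagated errors.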

[2] = system: RAW-Dual (murine macrophage reporter line); assay: IRF reporter (Lucia luciferase) activity fold change vs agonist alone; higher = enhanced IRF activity
In short: as §1

[3] = system: RAW-Dual (murine macrophage reporter line); assay: viability score (confluency relative to resting cells, overnight) (fraction); higher = more viable, active = viable (0.7 or more)
In short: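 A compound met the cutoff when both of two confluency masks exceeded 70% of resting cells. Those masks were made with IncuCyte software from IncuCyte images of RAW-Dual macrophages treated overnight at 10 μM final. This is the basis of the viability score, which is confluency relative to resting cells.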

[4] = agonist: CpG ODN 1826 0.5 ug/mL

Row | Compound | NF-kB reporter [1, 4] | NF-kB reporter ([1]; agonist: LPS 0.1 ug/mL) | NF-kB reporter ([1]; agonist: MPLA […]) | IRF reporter ([2]; agonist: 3'3'-cGAMP 10 ug/mL) | IRF reporter ([2]; agonist: LPS 0.1 ug/mL) | IRF reporter ([2]; agonist: MPLA […]) | viability score [3]
1 | NC[C@H]1CC[C@H](C(=O)O)CC1 | 0.939 ± 0.1 | 1.06 ± 0.073 | 0.958 ± 0.021 | 0.993 ± 0.14 | 1.01 ± 0.061 | 1.13 ± 0.11 | 0.999 (active)
2 | O=C(CSc1nc(-c2ccccc2)c(-c2ccccc2)o1)N1CCOCC1 | 1.03 ± 0.081 | 1.02 ± 0.079 | 0.903 ± 0.054 | 0.954 ± 0.045 | 1.31 ± 0.11 | 1.2 ± 0.12 | 0.996 (active)
3 | CCOC(=O)C1CCN(C(=O)c2ccc(C#CC(C)(C)O)cc2)CC1 | 0.747 ± 0.063 | 0.845 ± 0.041 | 1.1 ± 0.1 | 0.91 ± 0.048 | 1.34 ± 0.077 | 1.46 ± 0.12 | 1.01 (active)
4 | CC(=O)c1ccc(Nc2ncnc(Nc3ccc(C(C)=O)cc3)c2[N+](=O)[O-])cc1 | 1.04 ± 0.1 | 1.09 ± 0.076 | 0.939 ± 0.045 | 1.01 ± 0.091 | 1.06 ± 0.052 | 0.994 ± 0.076 | 0.991 (active)
5 | CC1=CC(=NS(=O)(=O)c2ccc(C)cc2)C=C(Cl)C1=O | 0.635 ± 0.068 | 0.706 ± 0.038 | 0.68 ± 0.062 | 0.451 ± 0.02 | 0.611 ± 0.04 | 0.428 ± 0.038 | 0.89 (active)
6 | COc1cc2nc(N(C)CCCNC(=O)C3CCCO3)nc(N)c2cc1OC.Cl (stereo not drawn) | 0.585 ± 0.096 | 0.838 ± 0.14 | 0.958 ± 0.056 | 0.382 ± 0.26 | 0.996 ± 0.22 | 1.09 ± 0.2 | 0.996 (active)
7 | Cc1cc(C)c(S(=O)(=O)N2CCN(C(=O)N(C)C)CC2)c(C)c1 | 1.83 ± 0.4 | 1.21 ± 0.24 | 2.12 ± 0.63 | 0.505 ± 0.32 | 0.802 ± 0.48 | 0.738 ± 0.31 | 0.564 (inactive)
8 | CC(=O)OC1(C(C)=O)CCC2C3CC(C)C4=CC(=O)CCC4(C)C3CCC21C (stereo not drawn) | 1.65 ± 0.4 | 1.36 ± 0.11 | 1.29 ± 0.089 | 0.937 ± 0.045 | 1.1 ± 0.13 | 1.23 ± 0.14 | 0.984 (active)
9 | CCC(=O)Nc1ccc(S(=O)(=O)NCC2CCN(Cc3ccccc3)CC2)c(C)c1 | 0.787 ± 0.038 | 0.961 ± 0.076 | 1.08 ± 0.058 | 1.14 ± 0.053 | 1.37 ± 0.23 | 1.49 ± 0.43 | 0.967 (active)
10 | O=C(Cc1ccccc1)NCC(O)Cn1ccccc1=O (stereo not drawn) | 0.84 ± 0.037 | 0.9 ± 0.12 | 1.02 ± 0.067 | 1.04 ± 0.072 | 1.26 ± 0.25 | 1.43 ± 0.42 | 1 (active)
11 | CCOC(=O)C1=C(C)N(CC(C)C)C(=O)C1=Cc1cccc(Br)c1 | 1.05 ± 0.11 | 1.04 ± 0.069 | 0.869 ± 0.051 | 0.909 ± 0.03 | 0.963 ± 0.082 | 1.19 ± 0.2 | 0.992 (active)
12 | CC1(COc2ccc3c(c2)ncn3-c2ccc3cccc(N4CCC(N)CC4)c3n2)COC1 | 0.379 ± 0.25 | 0.397 ± 0.099 | 2.05 ± 0.24 | 0.0544 ± 0.0038 | 0.345 ± 0.037 | 0.339 ± 0.06 | 0.464 (inactive)
13 | O=[N+]([O-])c1ccc(Nc2ccccc2O)c2nonc12 | 1.74 ± 0.097 | 1.21 ± 0.088 | 1.7 ± 0.099 | 0.69 ± 0.023 | 1.55 ± 0.11 | 1.28 ± 0.17 | 0.9 (active)
14 | Cc1ncsc1C(=O)N1CC(OCC(F)(F)F)C1 | 0.974 ± 0.11 | 0.996 ± 0.08 | 1.01 ± 0.095 | 1.08 ± 0.11 | 1.01 ± 0.09 | 0.999 ± 0.25 | 1 (active)
15 | CC(C)(C)c1cc(CCC(=O)NN)cc(C(C)(C)C)c1O | 0.8 ± 0.066 | 0.816 ± 0.06 | 0.926 ± 0.096 | 0.519 ± 0.022 | 1.15 ± 0.12 | 1.24 ± 0.2 | 1.02 (active)
16 | CCC(C)(C)C(=O)Nc1ccc(C(C)=O)cc1 | 0.962 ± 0.076 | 1.03 ± 0.068 | 0.953 ± 0.045 | 0.909 ± 0.13 | 1.02 ± 0.14 | 1.11 ± 0.22 | 1 (active)
17 | Nc1nc(Cl)nc2c1ncn2[C@@H]1O[C@H](CO)[C@@H](O)[C@@H]1F | 2.13 ± 0.16 | 1.41 ± 0.13 | 1.4 ± 0.087 | 1.08 ± 0.26 | 1.01 ± 0.045 | 0.918 ± 0.15 | 0.482 (inactive)
18 | O=C(CS(=O)Cc1ccco1)NC/C=C\COc1cc(CN2CCCCC2)ccn1 (stereo not drawn) | 0.989 ± 0.16 | 1.02 ± 0.14 | 0.928 ± 0.052 | 0.897 ± 0.043 | 1.24 ± 0.3 | 1 ± 0.24 | 0.997 (active)
19 | C=C1C(=O)OC2C1CCC(C)=CCCC1(C)OC21 (stereo not drawn) | 0.0586 ± 0.0046 | 0.0442 ± 0.0037 | 0.0844 ± 0.008 | 0.0346 ± 0.011 | 0.025 ± 0.0055 | 0.0274 ± 0.0061 | 0.253 (inactive)
20 | COc1ccc(S(=O)(=O)N2CCC(c3ccccc3)S(=O)(=O)CC2)cc1Cl (stereo not drawn) | 0.831 ± 0.2 | 1.08 ± 0.082 | 0.978 ± 0.065 | 0.708 ± 0.024 | 1 ± 0.15 | 1.21 ± 0.32 | 0.999 (active)
21 | Cl.O=C1NCC2(CCN(CCc3ccccc3)CC2)O1 | 0.582 ± 0.028 | 0.641 ± 0.054 | 0.798 ± 0.082 | 0.672 ± 0.042 | 1.54 ± 0.26 | 1.78 ± 0.51 | 0.816 (active)
22 | CCC(=O)CC(O)(c1ccccc1)C(F)(F)F (stereo not drawn) | 1.04 ± 0.099 | 0.955 ± 0.19 | 1.02 ± 0.049 | 1.01 ± 0.14 | 0.953 ± 0.061 | 1.01 ± 0.11 | 0.996 (active)
23 | CC1COc2c(N3CCN(C)CC3)c(F)cc3c(=O)c(C(=O)O)cn1c23 (stereo not drawn) [Prestw-237] | 1.46 ± 0.24 | 1.01 ± 0.12 | 1.12 ± 0.16 | 1.14 ± 0.033 | 0.8 ± 0.078 | 0.894 ± 0.15 | 0.983 (active)
24 | COc1cc2nc(N3CCN(C(=O)C4CCCO4)CC3)nc(N)c2cc1OC.Cl.O.O (stereo not drawn) | 0.675 ± 0.12 | 0.937 ± 0.069 | 0.863 ± 0.052 | 0.963 ± 0.029 | 1.09 ± 0.094 | 1.16 ± 0.2 | 0.996 (active)
